Compound activity as filed in PubChem BioAssay.
TDP1 block: TDP1 (human) enzyme inhibition; AID 485290; Q9NUW8; hit rate 0.28% among 350,000; recombinant TDP1, AlphaScreen DNA substrate cleavage; Potency, µM (series often up to 130 µM), for inactives: at the highest dose activity change, negative = inhibition, actives largely listed as inhibitors; further: potency means the concentration at half of the fitted maximal effect; nearly all actives have a fitted effect of over 40% in size
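E. coli-derived human Tdp1, 1 nM final. Cpd preinc 15 min RT; substrate 15 nM final, 5 min RT; AS bead mix 10 ug/ml final, 10 min RT. Signal loss = tyrosine-FITC cleavage. No-enzyme wells = max signal.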
IL-1B inflam inh: blocks inflammasome-driven IL-1 beta release. THP-1 LPS/ATP IL-1B secretion, AlphaLISA, 16 h; hits give low values. activity change, % at 57.5 µM. hit rate 4.7% among 360,000. AID 743279; in the data active means activity change below about -50%; inconclusive means mostly about -30% to -49%
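THP-1 cells pretreated 1 hr with compounds (up to 57.5 uM final), then stimulated with LPS (250 ng/mL final) plus ATP (1.25 mM final); secreted IL-1B measured by AlphaLISA after 16 hr, decreased signal indicating inhibition.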
CtBP-E1A inh: inhibitors of CtBP/E1A interaction; hit rate 0.49% among 340,000; activity change, % (concentration not given with the values); AlphaScreen GST-E1A/His-CtBP binding, 1536-well; hits give low values; in the data active means activity change below about -65%; inconclusive means mostly about -30% to -63%
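Protein mix (5X: 125 nM each GST-E1A, His-CtBP) was incubated with pinned compound 2 h at 37 deg C in dark, in 50 mM Tris pH 8.0 buffer with 300 mM NaCl. Glutathione donor and nickel acceptor beads followed; AlphaScreen signal read after 1 h.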
DT40 TDP1 no CPT: qHTS for Inhibitors of human tyrosyl-DNA phosphodiesterase 1 (TDP1): qHTS in cells in absence of CPT; DT40 Tdp1-/- hTDP1 cells, no CPT, ATP luminescence, 48 h; Potency, µM (highest dose often 46.2 µM), for the others: at the highest dose activity change, negative = growth inhibition, most hits filed as inhibitors; hit rate 15% among 420,000; AID 686978, 2013; further: potency means the concentration at half of the fitted maximal effect; nearly all actives have a fitted effect of over 55% in size
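No-CPT arm: Tdp1-/-;hTDP1 DT40 cells (400/well) plus compounds, incubated ≥48 hr at 37 °C. Readout CellTiter-Glo luminescence.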
TDP1 cell CPT: growth inhibition of DT40 Tdp1-/-;hTDP1 cells with camptothecin (screen for TDP1 inhibitors); chicken DT40 Tdp1-/-;hTDP1 cells + 20 nM CPT, ATP luminescence, 48 h; Potency, µM (top dose mostly 46.2 µM), inactives show at the highest dose activity change, negative = growth inhibition, hits mostly inhibitors; AID 686979; hit rate 12% among 420,000; further: potency means the concentration at half of the fitted maximal effect; nearly all actives have a fitted effect of over 55% in size
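Chicken DT40 Tdp1-/- cells stably complemented with human TDP1 were seeded at 400 cells/well in medium containing 20 nM camptothecin, exposed to pin-transferred compounds, and grown at 37 °C for at least 48 hr. Viability was read as ATP luminescence.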
Six1-Eya2 inh: blocks human Six1 binding to Eya2; AlphaScreen GST-Six1/His-Eya2 binding, biochemical; hits give low values; activity change, % (concentration not given with the values); hit rate 0.56% among 360,000; AID 651725; in the data active means activity change below about -65%; inconclusive means mostly about -30% to -63%
Target sequence (O00167 whole entry, looked up): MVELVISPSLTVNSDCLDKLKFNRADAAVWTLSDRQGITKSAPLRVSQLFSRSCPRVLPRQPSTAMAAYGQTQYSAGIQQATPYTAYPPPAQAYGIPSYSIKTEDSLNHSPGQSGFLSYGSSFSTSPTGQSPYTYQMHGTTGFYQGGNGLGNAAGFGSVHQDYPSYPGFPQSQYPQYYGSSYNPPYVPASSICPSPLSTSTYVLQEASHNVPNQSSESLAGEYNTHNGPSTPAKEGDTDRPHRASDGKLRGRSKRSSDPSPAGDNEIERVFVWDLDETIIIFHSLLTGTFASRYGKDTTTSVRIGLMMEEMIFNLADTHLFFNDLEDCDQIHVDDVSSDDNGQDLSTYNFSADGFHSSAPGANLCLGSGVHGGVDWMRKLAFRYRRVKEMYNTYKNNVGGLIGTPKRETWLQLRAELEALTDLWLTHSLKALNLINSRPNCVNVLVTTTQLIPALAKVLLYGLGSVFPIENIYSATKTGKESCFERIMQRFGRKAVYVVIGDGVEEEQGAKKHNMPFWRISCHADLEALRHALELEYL
Target sequence (Q15475 whole entry, looked up): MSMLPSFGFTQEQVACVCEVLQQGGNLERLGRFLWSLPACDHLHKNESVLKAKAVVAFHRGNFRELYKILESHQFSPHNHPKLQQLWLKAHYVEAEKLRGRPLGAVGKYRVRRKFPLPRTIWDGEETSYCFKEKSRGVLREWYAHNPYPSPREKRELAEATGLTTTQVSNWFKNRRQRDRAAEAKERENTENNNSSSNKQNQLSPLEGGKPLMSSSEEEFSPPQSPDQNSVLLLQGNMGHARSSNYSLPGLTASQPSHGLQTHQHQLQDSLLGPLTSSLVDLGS
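GST-Six1 + His-Eya2 (5X stock: 250/500 nM); Tris pH 8.0, 300 mM NaCl, 0.05% BSA, 0.02% Tween 20; GSH donor/Ni acceptor beads; 1 h 37 °C dark; AlphaScreen readout.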
Active calls of the source: *; i = inactive; ? = inconclusive; nt = not tested or not shown; ! = a repeat was not active; [ ] = remark or other dose. Hits are enriched below; roughly 18% of the tested compounds scored in any of these assays. Unless noted, the call rests on the fitted dose curve; in most records, active means well fitted curve in the direction sought with a large enough effect; inconclusive means small, poorly fitted or top-dose-only effect, or another doubt; inactive means no such curve, though single readings can be large; an effect the other way counts as inactive or inconclusive. On the % scale 0 is the no-effect control and ±100 the full control effect.

SMILES	TDP1 block	IL-1B inflam inh	CtBP-E1A inh	DT40 TDP1 no CPT	TDP1 cell CPT	Six1-Eya2 inh
CCCCc1nc2sc3c(=O)n(N)cnc3c2c2c1CCCC2	-2%	8	nt	?	-25%	-16
COc1ccccc1C(=O)N(Cc1ccccc1)c1ccc(C)cc1	0%	?	4	?	15µM*	7
Cc1occc(=O)c1OC(=O)Nc1ccc(Cl)c(Cl)c1	3%	-78*	5	4.6µM*	2.9µM*	12
CCC1(c2ccccc2)CN(C)C1=O (configuration not stated)	nt	-9	-22	-13%	3%	11
Cc1ccc([N+](=O)[O-])cc1NC(=O)C(C)Sc1nnc(C)n1CC1CCCO1 (configuration not stated)	10%	6	-8	-7%	1%	-3
Cc1ccc(SCC(=O)Nc2ccc3oc(-c4cccc(C)c4)nc3c2)cc1	-5%	nt	nt	15µM*	?	nt
O=C(c1ccco1)N1CCN(C2c3ccccc3-c3ccccc32)CC1	7%	-15	0	?	?	1
CCOC(=O)N1CCC(NCCNC(=O)c2cccs2)CC1	-9%	-15	6	-6%	-7%	2
Cc1cc(OCC(=O)N(Cc2ccco2)c2c(N)n(Cc3ccccc3)c(=O)[nH]c2=O)ccc1Cl	0%	-23	nt	?	26µM*	9
COC(=O)c1ccc2nc(-c3ccco3)c(Cc3cccc(F)c3)n2c1	nt	28	1	18µM*	16µM*	-12
CC(=O)c1ccc(NC(=O)CCCc2nc(-c3cccc(C)c3)no2)cc1	0%	nt	nt	21µM*	-29%	nt
CCOC(=O)Cc1csc(NC(=O)CN2CCN(c3ccccc3)CC2)n1	nt	31	-1	-3%	-8%	-4
CC1CCCCN1CCCNC(=O)c1[nH]c2ccccc2c1Sc1ccc(Cl)cc1 (configuration not stated)	9%	nt	nt	13µM*	10µM*	nt
COc1ccc(OC)c(C(C(=O)NC2CCCCC2)N(C(=O)c2snc(C(N)=O)c2N)c2ccccc2OC)c1 (configuration not stated)	nt	12	-13	?	?	-7
CCOc1ccc(C(=O)Nc2ccc(C(=O)N3CCOCC3)cc2)c(OCC)c1	4%	i	5	13µM*	?	-8
COc1cc(C(=S)N2CCCC2)ccc1OS(=O)(=O)c1ccc(NC(C)=O)cc1	-2%	-27	-3	?	15µM*	-2
Cc1c(C(=O)Nc2cccc(Cl)c2)oc2ccc(S(=O)(=O)N3CCC4(CC3)OCCO4)cc12	4%	0	8	18µM*	9.2µM*	5
CCOc1ccc(-c2ccc(NS(=O)(=O)c3ccc([N+](=O)[O-])cc3)cc2)nn1	6%	-2	-1	1%	?	0
CCCCN(C)C(=O)c1ccc(Nc2nc(C(N)COCc3ccccc3)cs2)nc1 (configuration not stated)	nt	?	?	15µM*	12µM*	?
CC(C)CC(N)c1csc(Nc2ccc(C(=O)NCCCO)cn2)n1 (configuration not stated)	nt	-13	-78*	?	?	-70*
O=C(c1cnc(N2CCOCC2)c2ccccc12)N1CCN(c2ccc(F)cc2)CC1	-1%	nt	nt	?	15µM*	nt
COCCNC(=S)N1CCN(C(=O)C(=O)Nc2ccc(C(=O)OC)cc2)CC1	-1%	-1	-1	-14%	-1%	5
CCOc1ccccc1N1CCN(Cc2cnc(-c3ccccc3)[nH]2)CC1	nt	?	-7	23µM*	?	-13
O=C(NC1CCCC1)C1CCN(C(=O)c2cc(Cl)ccc2Cl)CC1	-2%[0.0935 µM]	34	-1	3%	5%	3
Cc1cccc(NS(=O)(=O)c2ccc3c(c2)CC(C)N3C(=O)C2CCC2)c1C (configuration not stated)	9%	nt	nt	18µM*	?	nt
SMILES	TDP1 block	IL-1B inflam inh	CtBP-E1A inh	DT40 TDP1 no CPT	TDP1 cell CPT	Six1-Eya2 inh
N#Cc1c(-c2ccccc2Cl)cc(-c2ccccc2)nc1Br	0%	11	20	?	?	31
COc1cc(/C=N/NC(=O)c2cccc([N+](=O)[O-])c2)ccc1OCc1ccccc1	-5%	-3	4	?	?	3
Cc1ccc2c(c1)CN(CCNC(=O)c1c(-c3ccccc3)noc1C)CC(C)O2 (configuration not stated)	nt	nt	nt	-11%	5%[9.04 µM]	nt
CCN1CCCc2cc(CN(CCN3CCOCC3)C(=S)Nc3ccc(C)cc3)ccc21	11%	4	?	18µM*	29µM*	?
O=C(c1sc2cc(F)ccc2c1Cl)N1CCN(c2ccccc2)CC1	0%	-60*	-24	?	-7%	-19
CCN(/N=C/c1ccc(Cl)cc1)c1cc(=O)n(C)c(=O)[nH]1	1%	2	-9	-15%	-28%	-9
Cc1cccc(NC(=O)Cn2nc(-c3ccccc3)c3cnc4ccccc4c32)c1	2%	nt	nt	-45%	16µM*	nt
Cc1cc(/C=C2\SC(N)=NC2=O)c(C)n1-c1ccccc1	9%	-3	-1	?	?	-8
CCOc1cc(N2CCOCC2)c(OCC)cc1NC(=O)c1ccc(F)c(S(=O)(=O)N2CCOCC2)c1	0%	17	8	-4%	-9%	5
COc1ccc(S(=O)(=O)N2CCN(c3ccccc3OC)CC2)cc1	12%	-15	nt	?	?	16
CC(=O)Nc1cccc(Oc2ncnc3scc(-c4ccc(C(C)C)cc4)c23)c1	6%	-52*	-8	1.2µM*	1.3µM*	2
Cc1ccc(N2C(=O)CS(=O)(=O)CC2=O)cc1	3%	2	10	2%	-6%	-6
